A number with no mark means an inactive call.
What was measured:
Experiment in all cases: log2 ratio of Biotin-Ahx-Ub-VS probe labelling (fragment/DMSO); higher = less target engagement (more negative = stronger competition), active = hit call of the paper (q ≤ 0.05, log2 ratio ≤ -1)
Settings in all cases: compound concentration: 200 uM; treatment time: 3 h
[1] = molecular target: T1, ALG13 (UniProt Q9NP73)
T1 sequence (whole entry): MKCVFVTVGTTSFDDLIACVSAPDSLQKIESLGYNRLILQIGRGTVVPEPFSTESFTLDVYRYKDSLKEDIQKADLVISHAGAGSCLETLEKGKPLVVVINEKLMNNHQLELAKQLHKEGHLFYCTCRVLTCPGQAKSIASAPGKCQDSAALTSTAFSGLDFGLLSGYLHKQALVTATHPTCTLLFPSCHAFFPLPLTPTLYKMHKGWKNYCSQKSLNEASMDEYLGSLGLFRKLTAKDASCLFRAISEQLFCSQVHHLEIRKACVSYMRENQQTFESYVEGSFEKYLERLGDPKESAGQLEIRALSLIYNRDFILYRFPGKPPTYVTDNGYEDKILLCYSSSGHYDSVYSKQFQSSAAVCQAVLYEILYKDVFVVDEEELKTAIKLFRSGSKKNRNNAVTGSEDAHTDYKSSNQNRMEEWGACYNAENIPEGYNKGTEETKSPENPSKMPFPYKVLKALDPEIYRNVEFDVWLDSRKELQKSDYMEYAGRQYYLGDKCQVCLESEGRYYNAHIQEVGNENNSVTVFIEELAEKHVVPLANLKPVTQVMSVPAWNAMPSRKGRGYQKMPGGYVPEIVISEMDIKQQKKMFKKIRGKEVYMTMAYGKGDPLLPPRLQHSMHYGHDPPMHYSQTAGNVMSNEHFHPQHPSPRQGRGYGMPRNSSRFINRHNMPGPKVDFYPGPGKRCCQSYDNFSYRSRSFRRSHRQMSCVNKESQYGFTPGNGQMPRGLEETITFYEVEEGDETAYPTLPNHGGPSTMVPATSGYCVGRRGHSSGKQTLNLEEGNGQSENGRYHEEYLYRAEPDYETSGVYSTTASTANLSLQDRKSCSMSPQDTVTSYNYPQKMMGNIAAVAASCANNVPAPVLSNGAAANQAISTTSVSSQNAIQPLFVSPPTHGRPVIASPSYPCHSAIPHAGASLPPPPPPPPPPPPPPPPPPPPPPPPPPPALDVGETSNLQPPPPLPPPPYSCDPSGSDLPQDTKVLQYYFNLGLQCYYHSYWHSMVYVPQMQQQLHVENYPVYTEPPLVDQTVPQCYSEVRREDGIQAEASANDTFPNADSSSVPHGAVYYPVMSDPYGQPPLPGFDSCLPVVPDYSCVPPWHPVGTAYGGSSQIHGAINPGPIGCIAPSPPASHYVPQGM
Method in brief: (§1)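 Lysate from HEK293T cells, 495 µg per sample in Tris/CHAPS/IGEPAL buffer with protease inhibitors, was treated for 3 h in triplicate with fragment at 200 µM or vehicle. Biotin-Ahx-Ub-VS was next added at 0.5 µM final for 1 h. The labelled DUBs were enriched with NeutrAvidin, digested with LysC and trypsin, and run by diaPASEF LC-MS/MS, with values given as average log2 fragment/vehicle ratios by unpaired t-test on global-median-normalised Spectronaut quantities of proteins with ≥2 unique peptides.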

[2] = molecular target: ATXN3 (UniProt P54252)
Method in brief: as §1

[3] = molecular target: T2, BAP1 (UniProt Q92560)
T2 sequence (whole entry): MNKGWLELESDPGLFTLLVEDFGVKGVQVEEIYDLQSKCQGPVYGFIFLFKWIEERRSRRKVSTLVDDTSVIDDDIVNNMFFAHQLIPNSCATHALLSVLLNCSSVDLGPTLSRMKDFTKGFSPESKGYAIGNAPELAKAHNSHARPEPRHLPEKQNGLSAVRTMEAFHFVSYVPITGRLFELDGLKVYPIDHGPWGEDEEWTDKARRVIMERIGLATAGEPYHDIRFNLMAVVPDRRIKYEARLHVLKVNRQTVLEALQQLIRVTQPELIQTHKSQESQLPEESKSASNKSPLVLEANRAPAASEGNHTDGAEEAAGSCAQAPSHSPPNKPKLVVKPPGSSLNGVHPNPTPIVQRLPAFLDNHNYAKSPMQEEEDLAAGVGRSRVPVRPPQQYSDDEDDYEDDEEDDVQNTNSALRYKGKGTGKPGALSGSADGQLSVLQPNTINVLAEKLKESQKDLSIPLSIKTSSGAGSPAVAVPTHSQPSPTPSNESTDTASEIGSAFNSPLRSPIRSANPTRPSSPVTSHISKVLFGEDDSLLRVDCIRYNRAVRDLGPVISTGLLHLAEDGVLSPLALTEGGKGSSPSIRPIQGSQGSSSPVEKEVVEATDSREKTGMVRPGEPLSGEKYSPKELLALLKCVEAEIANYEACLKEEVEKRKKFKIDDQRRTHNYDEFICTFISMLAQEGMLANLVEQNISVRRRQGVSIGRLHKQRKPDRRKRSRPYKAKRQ
Method in brief: as §1

[4] = molecular target: EIF3F (UniProt O00303)
Method in brief: as §1

[5] = molecular target: EIF3H (UniProt O15372)
Method in brief: as §1

[6] = molecular target: T3, FAM105A (UniProt Q9NUU6)
T3 sequence (whole entry): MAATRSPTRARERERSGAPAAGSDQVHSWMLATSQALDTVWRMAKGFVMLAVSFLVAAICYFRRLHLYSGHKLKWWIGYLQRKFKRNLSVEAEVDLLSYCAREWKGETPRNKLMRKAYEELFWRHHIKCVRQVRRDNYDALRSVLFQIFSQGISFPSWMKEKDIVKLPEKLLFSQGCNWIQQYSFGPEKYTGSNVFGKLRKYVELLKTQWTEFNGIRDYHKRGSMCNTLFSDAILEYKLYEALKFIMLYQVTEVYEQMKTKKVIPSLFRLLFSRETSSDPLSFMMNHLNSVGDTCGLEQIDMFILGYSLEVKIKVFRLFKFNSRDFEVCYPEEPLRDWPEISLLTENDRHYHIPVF
Method in brief: as §1

[7] = molecular target: OTUB1 (UniProt Q96FW1)
Method in brief: as §1

[8] = molecular target: T4, OTUD4 (UniProt Q01804)
T4 sequence (whole entry): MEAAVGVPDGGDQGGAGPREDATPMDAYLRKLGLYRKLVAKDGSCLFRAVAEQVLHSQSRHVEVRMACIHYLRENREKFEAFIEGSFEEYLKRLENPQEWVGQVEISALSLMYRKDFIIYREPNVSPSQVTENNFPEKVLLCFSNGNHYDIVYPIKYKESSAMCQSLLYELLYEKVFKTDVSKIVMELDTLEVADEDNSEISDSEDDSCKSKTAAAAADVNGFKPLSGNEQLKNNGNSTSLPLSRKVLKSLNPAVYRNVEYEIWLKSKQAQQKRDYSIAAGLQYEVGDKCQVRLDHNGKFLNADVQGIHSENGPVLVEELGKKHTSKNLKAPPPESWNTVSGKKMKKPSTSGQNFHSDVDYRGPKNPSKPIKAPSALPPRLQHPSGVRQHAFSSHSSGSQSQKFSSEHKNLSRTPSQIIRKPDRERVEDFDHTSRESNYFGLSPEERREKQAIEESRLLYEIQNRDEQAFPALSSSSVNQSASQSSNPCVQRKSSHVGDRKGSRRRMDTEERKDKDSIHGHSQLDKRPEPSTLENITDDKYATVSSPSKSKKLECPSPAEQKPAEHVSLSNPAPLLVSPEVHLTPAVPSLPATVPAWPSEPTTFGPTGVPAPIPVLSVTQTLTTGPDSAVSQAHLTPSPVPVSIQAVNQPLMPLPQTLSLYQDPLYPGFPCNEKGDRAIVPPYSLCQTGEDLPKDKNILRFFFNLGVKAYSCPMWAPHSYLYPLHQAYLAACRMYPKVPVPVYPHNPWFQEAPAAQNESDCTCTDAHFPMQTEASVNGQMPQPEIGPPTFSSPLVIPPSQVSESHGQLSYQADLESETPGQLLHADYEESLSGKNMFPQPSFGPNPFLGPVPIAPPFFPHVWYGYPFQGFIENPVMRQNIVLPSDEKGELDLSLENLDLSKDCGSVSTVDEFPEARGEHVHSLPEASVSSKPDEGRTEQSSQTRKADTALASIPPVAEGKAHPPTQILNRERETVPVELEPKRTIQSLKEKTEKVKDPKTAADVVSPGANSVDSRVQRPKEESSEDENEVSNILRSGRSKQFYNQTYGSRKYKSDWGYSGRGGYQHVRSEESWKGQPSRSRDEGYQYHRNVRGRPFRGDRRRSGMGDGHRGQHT
Method in brief: as §1

[9] = molecular target: T5, OTUD5 (UniProt Q96G74)
T5 sequence (whole entry): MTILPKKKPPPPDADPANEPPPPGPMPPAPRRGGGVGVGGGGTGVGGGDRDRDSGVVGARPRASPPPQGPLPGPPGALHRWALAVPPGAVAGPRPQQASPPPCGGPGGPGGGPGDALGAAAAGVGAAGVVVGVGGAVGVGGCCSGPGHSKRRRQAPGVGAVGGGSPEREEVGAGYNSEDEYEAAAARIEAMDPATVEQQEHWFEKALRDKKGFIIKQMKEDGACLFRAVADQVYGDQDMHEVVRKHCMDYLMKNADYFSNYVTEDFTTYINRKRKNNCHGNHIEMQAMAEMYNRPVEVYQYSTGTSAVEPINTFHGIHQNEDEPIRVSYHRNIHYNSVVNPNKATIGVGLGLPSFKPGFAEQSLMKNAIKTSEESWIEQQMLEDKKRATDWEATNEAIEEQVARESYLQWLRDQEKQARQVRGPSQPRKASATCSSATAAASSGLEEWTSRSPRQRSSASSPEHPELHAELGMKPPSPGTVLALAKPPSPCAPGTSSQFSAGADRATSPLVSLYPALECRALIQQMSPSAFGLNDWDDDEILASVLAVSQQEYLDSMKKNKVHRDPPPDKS
Method in brief: as §1

Sequence of EIF3H (O15372 whole entry): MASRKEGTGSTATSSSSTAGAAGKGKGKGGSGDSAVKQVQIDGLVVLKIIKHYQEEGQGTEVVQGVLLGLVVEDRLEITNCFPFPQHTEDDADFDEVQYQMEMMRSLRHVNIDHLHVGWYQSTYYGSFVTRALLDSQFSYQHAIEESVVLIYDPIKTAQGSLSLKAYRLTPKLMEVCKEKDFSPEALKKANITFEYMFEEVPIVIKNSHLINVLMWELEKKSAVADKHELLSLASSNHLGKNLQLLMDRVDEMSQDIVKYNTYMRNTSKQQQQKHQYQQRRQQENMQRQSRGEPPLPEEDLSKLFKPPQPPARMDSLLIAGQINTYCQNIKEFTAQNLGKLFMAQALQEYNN
Sequence of ATXN3 (P54252 whole entry): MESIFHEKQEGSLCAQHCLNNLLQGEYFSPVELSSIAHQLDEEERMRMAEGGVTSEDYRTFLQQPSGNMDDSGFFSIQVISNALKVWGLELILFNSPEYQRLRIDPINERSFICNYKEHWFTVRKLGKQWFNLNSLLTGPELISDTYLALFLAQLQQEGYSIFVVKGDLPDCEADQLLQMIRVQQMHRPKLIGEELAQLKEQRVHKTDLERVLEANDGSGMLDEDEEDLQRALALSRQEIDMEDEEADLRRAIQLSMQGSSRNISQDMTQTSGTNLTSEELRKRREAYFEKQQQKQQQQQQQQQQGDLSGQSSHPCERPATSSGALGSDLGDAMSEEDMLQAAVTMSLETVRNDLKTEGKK
Sequence of EIF3F (O00303 whole entry): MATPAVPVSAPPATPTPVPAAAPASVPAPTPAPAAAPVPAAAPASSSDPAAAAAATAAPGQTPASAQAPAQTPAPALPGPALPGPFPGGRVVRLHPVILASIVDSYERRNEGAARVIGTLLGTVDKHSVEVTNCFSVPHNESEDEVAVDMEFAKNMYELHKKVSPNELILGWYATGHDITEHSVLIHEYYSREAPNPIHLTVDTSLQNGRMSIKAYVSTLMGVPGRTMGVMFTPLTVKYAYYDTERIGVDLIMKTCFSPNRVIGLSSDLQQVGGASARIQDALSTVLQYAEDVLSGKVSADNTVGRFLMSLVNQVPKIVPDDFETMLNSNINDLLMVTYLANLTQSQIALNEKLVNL
Sequence of OTUB1 (Q96FW1 whole entry): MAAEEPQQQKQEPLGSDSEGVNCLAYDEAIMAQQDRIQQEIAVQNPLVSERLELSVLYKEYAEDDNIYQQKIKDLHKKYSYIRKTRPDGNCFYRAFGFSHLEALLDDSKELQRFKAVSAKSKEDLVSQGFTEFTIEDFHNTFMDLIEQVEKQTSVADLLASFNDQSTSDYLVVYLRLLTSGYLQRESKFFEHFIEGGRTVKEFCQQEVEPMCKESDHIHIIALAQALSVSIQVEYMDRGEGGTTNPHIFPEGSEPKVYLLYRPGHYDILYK

Cl.Cn1c(CNC(=O)CCl)nc2cccnc21
log2 ratio of Biotin-Ahx-Ub-VS probe labelling [1]: 0.0884 | log2 ratio of Biotin-Ahx-Ub-VS probe labelling [2]: -0.424 | log2 ratio of Biotin-Ahx-Ub-VS probe labelling [3]: -1.32 (active) | log2 ratio of Biotin-Ahx-Ub-VS probe labelling [4]: -0.0906 | log2 ratio of Biotin-Ahx-Ub-VS probe labelling [5]: 0.0923 | log2 ratio of Biotin-Ahx-Ub-VS probe labelling [6]: -0.0642 | log2 ratio of Biotin-Ahx-Ub-VS probe labelling [7]: -0.136 | log2 ratio of Biotin-Ahx-Ub-VS probe labelling [8]: -0.388 | log2 ratio of Biotin-Ahx-Ub-VS probe labelling [9]: -0.323

Source: the supplement of paper PMC11732987, “Enantioselective OTUD7B fragment discovery through chemoproteomics screening and high-throughput optimisation” (Communications Chemistry, 2025)
